From PubChem BioAssay
Compounds with a hit are over-represented: about 16% of the library has one in this group of screens.
miR-21 reporter: qHTS Assay for Modulators of miRNAs and/orActivators of miR-21. 340,000 tested, under 10 active. HeLa miR-21 FLuc reporter, luciferase, 48 h. Potency, µM (series often up to 38.3 µM), inactives show at the top dose activity change, positive = activation, usual class: activators;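 further: % of control where 0% means no effect; miR-21 action dims this reporter so a rising signal means less miR-21 action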
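Using DMEM plus 10% FBS, HeLa miR-21-FLuc cells are incubated with test compounds (final up to about 40uM) for 48 hours; firefly luciferase signal is then imaged following reagent-mediated lysis.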
uPA generation: qHTS for Inhibitors of Cell Surface uPA Generation; Potency, µM (series often up to 38.3 µM), inactives show top-dose activity change, negative = inhibition, most hits filed as inhibitors; cell surface uPA generation assay, qHTS; 0.31% of 330,000 active; active means well fitted inhibition curve with a large enough effect; inconclusive means small, poorly fitted or top-dose-only effect; inactive means no such curve, though single readings can be large or run the other way; tested in mouse RAW 264.7 cells; further: potency means the concentration at half of the fitted maximal effect; on the % scale 0 is the no-effect control and ±100 the full control effect; nearly all actives have a fitted effect of over 55% in size
TDP1 cell noCPT: qHTS for Inhibitors of human tyrosyl-DNA phosphodiesterase 1 (TDP1): qHTS in cells in absence of CPT; Potency, µM (highest dose often 46.2 µM), for inactives: top-dose activity change, negative = growth inhibition, usual class: inhibitors; AID 686978, 2013; DT40 Tdp1-/- hTDP1 cells, no CPT, ATP luminescence, 48 h; 15% of 420,000 active; further: potency means the concentration at half of the fitted maximal effect; on the % scale 0 is the no-effect control and ±100 the full control effect; nearly all actives have a fitted effect of over 55% in size
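Cells were dispensed at 400 per well, compounds added by pin tool, plates incubated ≥48 hr at 37 °C, then CellTiter-Glo added for 30 min at room temperature before luminescence reading. Line: DT40 Tdp1-/- complemented with hTDP1; camptothecin omitted.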
TDP1 block: qHTS Assay for Inhibitors of Tyrosyl-DNA Phosphodiesterase (TDP1). Tyrosyl-DNA phosphodiesterase 1 (Homo sapiens), Q9NUW8. recombinant TDP1, AlphaScreen DNA substrate cleavage. Potency, µM (series often up to 130 µM), for inactives: top-dose activity change, negative = inhibition, actives largely listed as inhibitors. 0.28% of 350,000 active; further: potency means the concentration at half of the fitted maximal effect; on the % scale 0 is the no-effect control and ±100 the full control effect; nearly all actives have a fitted effect of over 40% in size
Target sequence (Q9NUW8 whole entry, looked up): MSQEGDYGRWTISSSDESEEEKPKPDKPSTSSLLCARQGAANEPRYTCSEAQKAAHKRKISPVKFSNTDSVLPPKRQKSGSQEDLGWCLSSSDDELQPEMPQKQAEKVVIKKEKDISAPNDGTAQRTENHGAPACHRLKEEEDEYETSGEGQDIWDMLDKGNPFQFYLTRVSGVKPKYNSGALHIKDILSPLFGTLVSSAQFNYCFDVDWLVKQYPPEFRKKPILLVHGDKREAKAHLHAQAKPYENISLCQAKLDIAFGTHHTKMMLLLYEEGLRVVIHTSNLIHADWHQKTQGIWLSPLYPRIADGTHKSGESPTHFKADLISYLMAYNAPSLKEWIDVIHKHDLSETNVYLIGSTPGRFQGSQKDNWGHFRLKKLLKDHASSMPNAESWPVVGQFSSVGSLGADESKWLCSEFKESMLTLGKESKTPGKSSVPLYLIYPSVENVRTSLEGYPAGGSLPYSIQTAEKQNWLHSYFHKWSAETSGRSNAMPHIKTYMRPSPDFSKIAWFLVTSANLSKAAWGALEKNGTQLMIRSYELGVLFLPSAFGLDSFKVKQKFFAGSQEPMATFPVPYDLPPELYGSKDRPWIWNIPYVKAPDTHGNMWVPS
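Recombinant E. coli-expressed Tdp1 (1 nM) preincubated with compound 15 min at RT, then 5'-biotin/3'-phosphotyrosine-FITC DNA substrate (15 nM) added for 5 min. AlphaScreen beads (10 ug/ml) added, 10 min RT; tyrosine-FITC cleavage read as signal loss.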
DT40 TDP1 CPT: qHTS for Inhibitors of human tyrosyl-DNA phosphodiesterase 1 (TDP1): qHTS in cells in presence of CPT | Potency, µM (titrated, usually from 46.2 µM), for inactives: top-dose activity change, negative = growth inhibition, usual class: inhibitors | 12% of 420,000 active | chicken DT40 Tdp1-/-;hTDP1 cells + 20 nM CPT, ATP luminescence, 48 h; further: potency means the concentration at half of the fitted maximal effect; on the % scale 0 is the no-effect control and ±100 the full control effect; nearly all actives have a fitted effect of over 55% in size
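Cell growth measured by CellTiter-Glo luminescence after a minimum 48 h, 37 C compound exposure with 20 nM CPT in Tdp1-knockout DT40 cells stably expressing hTDP1, seeded 400/well; qHTS titration format.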
Starred values were filed as active, the others as inactive; u = inconclusive; x = no result shown; [ ] = another dose, or the depositor's remark. Unless noted, the call rests on the fitted dose curve; in most records, active means well fitted curve in the direction sought with a large enough effect; inconclusive means small, poorly fitted or top-dose-only effect, or another doubt; inactive means no such curve, though single readings can be large; an effect the other way counts as inactive or inconclusive.

SMILES	miR-21 reporter	uPA generation	TDP1 cell noCPT	TDP1 block	DT40 TDP1 CPT
Cc1ncsc1CCC(=O)N1CCCC(C(=O)c2cccc(Cl)c2)C1 (configuration not stated)	8.1%	-14.4%	u	-1.2%	u
Cc1ccc(-n2c(N)c(C(=O)Nc3ccccc3F)sc2=S)cc1C	-20.3%	2.4%	-14.2%	7.4%	u
Cc1cc(C(=O)N/N=C/c2c(C)[nH]n(-c3ccccc3)c2=O)n[nH]1	5.5%	-9.4%	u	2.1%	20.6µM*
CCOC(=O)c1c(C)oc2nc(C)nc(N3CCN(c4ccccc4)CC3)c12	u	x	14.6µM*	5.3%	9.2µM*
CCOC(=O)c1c(C)[nH]c(C2=NNC(=NC3CC3)SC2)c1C	10.0%	-22.1%	u	3.6%	u
CCC(C(=O)NCc1cccnc1)c1ccccc1 (configuration not stated)	-1.5%	-6.6%	16.4%	-2.5%	-12.3%
CCOc1cc(/C=C2/SC(=S)N(CC3CCCO3)C2=O)ccc1O (configuration not stated)	-0.6%	u	23.1µM*	0.0%	u
CCCN1CCc2c(sc3nc(SCC)n(-c4ccc(OC)cc4)c(=O)c23)C1	9.9%	-3.9%	13µM*	x	u
Cc1ccc2nc(-c3cccnc3)c(Nc3ccc(C(C)C)cc3)n2c1	-0.6%	x	-5.4%	0.0%	-24.9%
COCCn1nnnc1CN(CCCN1CCOCC1)Cc1cc2c(C)ccc(C)c2[nH]c1=O	-5.3%	-4.9%	-50.0%	4.6%	-5.7%
COc1ccc(CN2CCOc3ccc(CN4CCC(O)(c5cccnc5)CC4)cc3C2)c(C)c1C	x	x	16.4µM*	x	u
Cc1nc([N+](=O)[O-])c(Br)n1Cc1ccc(Cl)c(Cl)c1	u	u	2.59µM*	0.0%	5.17µM*
CC1=C(C(=O)N(C)C)CC(CC(=O)NCCc2ccccn2)C(=O)N1Cc1ccc(F)cc1 (configuration not stated)	x	x	u	x	0.0%
O=C(c1ccc2c(c1)N(Cc1ccc(Cl)cc1)C(=O)c1ccccc1S2=O)N1CCC(Cc2ccccc2)CC1 (configuration not stated)	25.7%	x	9.2µM*	1.2%	11.6µM*
COc1ccc(S(=O)(=O)N2CCN(C(=O)C3CCCCC3)CC2)cc1	-0.5%	-1.7%	-26.7%	x	-0.5%
CC(C)(C)NC(=O)C(c1cccs1)N(CC1CCCO1)C(=O)c1ccc(-c2ccccc2)[nH]1 (configuration not stated)	-11.1%	5.4%	20.6µM*	8.1%	23.1µM*
COc1ccc(N=C2SC(C(=O)N3CCN(c4ccccc4)CC3)CC(=O)N2C)cc1 (configuration not stated)	0.4%	-4.3%	-16.8%	x	-27.9%
CCOC(=O)C1=C(C)N(C)C(=S)NC1c1cc(OC)ccc1OC (configuration not stated)	0.6%	-5.0%	20.6µM*	6.1%	u
O=C(N=C1c2ccccc2CN1c1ccccc1)c1cccc([N+](=O)[O-])c1	-33.5%	-2.5%	11.6µM*	2.6%	-12.5%
O=[N+]([O-])c1ccc(N2CCN(C(=S)Nc3ccccc3)CC2)cc1	-0.3%	3.8%	u	7.9%	-20.4%
O=C(NCCc1ccccn1)c1ccc(OC2CCN(CCc3ccccc3)CC2)cc1	-21.9%	-31.4%	-4.4%	0.1%	-14.4%
CCN(CC)CCC(c1cc(OC)c(OC)c(OC)c1)c1c(OC)cc(OC)c2ccc(=O)oc12 (configuration not stated)	-1.4%	-6.0%	u	5.0%	u
O=C(N/N=C/c1cccs1)c1n[nH]c2c1CCC2	6.0%	-13.3%	3.66µM*	3.0%	4.11µM*
CCCCn1c(-c2ccc(S(=O)(=O)N3CCOCC3)cc2)csc1=Nc1ccccc1	-0.2%	x	14.6µM*	4.0%[12.3 µM]	13µM*
COc1ccc(OC)c(CNC(=O)c2ccc(C)c(NC(=O)c3nsc4ccccc34)c2)c1	-13.0%	x	u	8.1%	18.4µM*
SMILES	miR-21 reporter	uPA generation	TDP1 cell noCPT	TDP1 block	DT40 TDP1 CPT
Cc1ccc2c(C)c(C(=O)N(Cc3ccc(N(C)C)cc3)Cc3ccco3)oc2c1C	-2.1%	x	13µM*	11.0%	u
COc1cc(OC)c2c(c1)C(=O)OC2c1cc(OC)c(OC)cc1C (configuration not stated)	x	x	11.2µM*	0.4%	u
Cc1cc(OCC(=O)Nc2ccc(CN3CCOCC3)cc2)c2c(C)cc(=O)oc2c1	5.5%	u	11.6µM*	1.4%	18.4µM*
O=C(c1ccc(CS(=O)c2ccccc2Cl)o1)N1CCN(c2cccc(Cl)c2)CC1 (configuration not stated)	u	x	0.517µM*	7.7%	0.259µM*
CCOc1ccc(C2C(C#N)=C(N)Oc3n[nH]c(C)c32)cc1OC(=O)C1CC1 (configuration not stated)	9.7%	4.6%	-17.2%	1.9%	-11.6%
Cc1cc(N/N=C/c2c(O)ccc3ccccc23)nc(-c2ccccc2O)n1	-7.9%	0.3%	2.59µM*	5.5%	8.2µM*
NC(=O)c1sc2nnc(-c3ccccc3)c(-c3ccccc3)c2c1N	-4.7%	-0.6%	14.6µM*	x	u
CC(/C=N/NC(=O)c1cccnc1)=C\c1ccccc1	-44.9%	-8.9%	-0.3%	8.1%	0.4%
CC(NC(=O)CN(C)Cc1cccc(Cl)c1)c1ccccc1 (configuration not stated)	-12.4%	-0.6%	u	x	-27.3%
COc1ccc(Nc2cc(C(=O)NCc3cccs3)c3ccccc3n2)cc1	0.2%	x	-14.0%	0.0%	1.7%
CCSc1nc2ccccc2n1C(=O)/C=C\c1ccc(OC)c(OC)c1	-11.0%	-12.3%	5.17µM*	2.5%	4.61µM*
COc1ccc(/C=C2\CC/C(=C\c3ccc(OC)c(OC)c3)C2=O)cc1OC	-8.4%	-0.9%	20.6µM*	7.2%	16.4µM*
CCN(Cc1ccccc1)C(=O)c1cccc(OC2CCN(C(=O)C3CC3)CC2)c1	22.6%	-4.5%	u	1.1%	u
COc1ccc(-c2ccc(C(C)=O)cc2)cc1C1C2C=CCC(C)C2C(=O)N1Cc1ccccc1 (configuration not stated)	x	x	x	8.5%	x
CC(C)CC(NC(=O)/C(=C\c1ccco1)NC(=O)c1ccco1)C(=O)O (configuration not stated)	-0.6%	9.7%	-2.8%	2.7%	-0.3%
Cc1ccc(N(C(=O)c2ccccn2)C2(C(=O)NC3CCCC3)CCCCC2)cc1	8.1%	-3.4%	1.64µM*	4.0%	0.517µM*
COCCCNC(=O)/C(C#N)=C/c1cccc(NC(=O)c2ccccc2Cl)c1	-0.2%	-10.7%	2.59µM*	0.6%	2.59µM*
CCN1CCN(Cc2nc3c(c(=O)[nH]c(=O)n3C)n2Cc2ccccc2Cl)CC1	-6.3%	-1.8%	-15.8%	2.6%	-9.7%
